What all share (assay): DAPPL (digital affinity profiling via proximity ligation, sequencing); 10 mM Tris-HCl pH 7.5, 50 mM NaCl, 1 mM DTT, 4% glycerol, room temperature, 30 min; GST-TFs on glutathione beads, 16-mer random dsDNA library, 0.1% formaldehyde crosslink after washing; high values mean tight binding
Test [1] has as its target T1, FEV (Homo sapiens, UniProt Q99581 1-238).
T1 sequence: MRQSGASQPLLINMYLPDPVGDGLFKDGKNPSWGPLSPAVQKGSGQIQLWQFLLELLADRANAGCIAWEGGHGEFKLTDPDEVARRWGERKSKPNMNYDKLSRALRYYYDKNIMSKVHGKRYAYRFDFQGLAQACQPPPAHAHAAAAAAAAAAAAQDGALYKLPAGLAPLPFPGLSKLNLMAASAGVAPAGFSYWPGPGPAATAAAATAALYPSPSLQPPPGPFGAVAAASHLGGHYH
As to conditions: protein: recombinant; tags: N-terminal GST; dsDNA, one strand shown. An outline of the steps:
(§1)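 Human transcription factors carrying a GST fusion were produced in yeast, bound to glutathione beads, tagged with DNA barcodes and pooled together with a tag-only sample. Each pool was held with 200 nmole of a random double-stranded 16-mer DNA library in Tris/NaCl/DTT/glycerol buffer for 30 min at room temperature, then washed, crosslinked in 0.1% formaldehyde, proximity-ligated with BsaI/T4 ligase (1 h, 37 °C), PCR-amplified and sequenced on an Illumina NextSeq500. Binding signal is the read frequency of each hexamer for a given factor divided by its frequency in the tag-only sample.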

In test [2] the target is ETV5 (Homo sapiens, UniProt P41161 1-510). As to conditions: protein: recombinant; tags: N-terminal GST; dsDNA, one strand shown. An outline of the steps:
as §1

Test [3] deals with HSF1 (Homo sapiens, UniProt Q00613 1-529). To be noted: protein: recombinant; tags: N-terminal GST; chain copies: 3; dsDNA, one strand shown. An outline of the steps: as §1
For test [4], the target named is T2, SPIC (Homo sapiens, UniProt Q8N5J4 1-248).
T2 sequence: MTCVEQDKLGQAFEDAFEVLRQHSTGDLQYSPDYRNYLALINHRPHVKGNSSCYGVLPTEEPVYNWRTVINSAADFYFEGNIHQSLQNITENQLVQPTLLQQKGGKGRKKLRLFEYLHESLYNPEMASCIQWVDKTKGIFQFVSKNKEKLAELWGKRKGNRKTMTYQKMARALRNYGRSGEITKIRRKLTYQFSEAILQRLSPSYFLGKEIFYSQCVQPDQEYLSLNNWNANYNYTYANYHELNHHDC
To be noted: protein: recombinant; tags: N-terminal GST; dsDNA, one strand shown. An outline of the steps:
as §1

In test [5] the target is ELF4 (Homo sapiens, UniProt Q99607 1-663). To be noted: protein: recombinant; tags: N-terminal GST; dsDNA, one strand shown. An outline of the steps:
as §1

In test [6] the target is T3, ELK4 (Homo sapiens, UniProt P28324-2 1-405).
T3 sequence: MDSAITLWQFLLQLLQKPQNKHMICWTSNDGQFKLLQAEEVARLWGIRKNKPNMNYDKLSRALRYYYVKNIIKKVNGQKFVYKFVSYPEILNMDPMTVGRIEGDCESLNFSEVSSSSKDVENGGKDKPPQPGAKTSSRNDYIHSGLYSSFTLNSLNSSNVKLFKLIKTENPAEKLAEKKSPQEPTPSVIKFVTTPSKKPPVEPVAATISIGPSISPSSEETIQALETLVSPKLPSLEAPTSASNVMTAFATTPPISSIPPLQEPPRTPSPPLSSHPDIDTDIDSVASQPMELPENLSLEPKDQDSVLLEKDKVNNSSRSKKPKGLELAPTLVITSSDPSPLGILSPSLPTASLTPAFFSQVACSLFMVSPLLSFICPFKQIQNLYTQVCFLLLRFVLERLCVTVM
To be noted: protein: recombinant; tags: N-terminal GST; dsDNA, one strand shown. An outline of the steps: as §1

Test [7] addresses T4, ETV2 (Homo sapiens, UniProt O00321 1-342).
T4 sequence: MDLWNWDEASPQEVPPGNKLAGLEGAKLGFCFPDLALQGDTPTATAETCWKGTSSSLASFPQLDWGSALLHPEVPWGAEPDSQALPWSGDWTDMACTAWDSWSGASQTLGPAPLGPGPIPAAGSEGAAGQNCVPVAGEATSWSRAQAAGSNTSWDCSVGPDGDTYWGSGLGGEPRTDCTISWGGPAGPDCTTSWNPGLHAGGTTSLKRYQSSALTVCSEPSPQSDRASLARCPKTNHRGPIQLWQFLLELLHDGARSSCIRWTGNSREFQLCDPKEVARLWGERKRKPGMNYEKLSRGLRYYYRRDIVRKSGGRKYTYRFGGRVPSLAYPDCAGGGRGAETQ
To be noted: protein: recombinant; tags: N-terminal GST; dsDNA, one strand shown. An outline of the steps: as §1

The target of test [8] is T5, ELF3 (Homo sapiens, UniProt P78545 1-371).
T5 sequence: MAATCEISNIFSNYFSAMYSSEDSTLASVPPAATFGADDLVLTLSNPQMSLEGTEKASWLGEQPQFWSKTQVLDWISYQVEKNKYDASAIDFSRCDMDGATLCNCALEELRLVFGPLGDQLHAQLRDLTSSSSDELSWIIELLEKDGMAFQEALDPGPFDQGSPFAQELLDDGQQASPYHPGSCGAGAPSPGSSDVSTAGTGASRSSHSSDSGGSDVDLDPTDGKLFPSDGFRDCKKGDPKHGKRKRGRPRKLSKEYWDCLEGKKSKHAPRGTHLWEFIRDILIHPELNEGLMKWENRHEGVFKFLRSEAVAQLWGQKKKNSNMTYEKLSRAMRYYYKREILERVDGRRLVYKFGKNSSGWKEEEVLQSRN
As to conditions: protein: recombinant; tags: N-terminal GST; dsDNA, one strand shown. An outline of the steps: as §1

In test [9] the target is CRX (Homo sapiens, UniProt O43186 1-299). As to conditions: protein: recombinant; tags: N-terminal GST; dsDNA, one strand shown. An outline of the steps: as §1
Test [10] concerns the target ETV1 (Homo sapiens, UniProt P50549 1-477). To be noted: protein: recombinant; tags: N-terminal GST; dsDNA, one strand shown. An outline of the steps: as §1
In test [11] the target is T6, ERF (Homo sapiens, UniProt P50548 1-548).
T6 sequence: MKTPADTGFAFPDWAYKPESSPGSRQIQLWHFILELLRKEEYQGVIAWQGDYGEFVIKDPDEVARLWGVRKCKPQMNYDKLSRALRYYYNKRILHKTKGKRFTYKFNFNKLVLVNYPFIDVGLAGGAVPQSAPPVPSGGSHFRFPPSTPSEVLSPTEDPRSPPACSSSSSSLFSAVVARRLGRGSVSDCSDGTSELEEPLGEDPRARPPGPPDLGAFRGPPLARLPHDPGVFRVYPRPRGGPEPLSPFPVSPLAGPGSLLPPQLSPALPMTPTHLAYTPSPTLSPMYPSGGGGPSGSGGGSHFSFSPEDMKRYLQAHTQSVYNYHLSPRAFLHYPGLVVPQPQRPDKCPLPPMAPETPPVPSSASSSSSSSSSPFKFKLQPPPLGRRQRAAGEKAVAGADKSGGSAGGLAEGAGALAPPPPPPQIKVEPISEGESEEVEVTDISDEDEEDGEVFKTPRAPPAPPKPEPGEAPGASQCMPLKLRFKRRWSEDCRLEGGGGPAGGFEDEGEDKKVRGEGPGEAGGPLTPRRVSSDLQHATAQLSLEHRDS
To be noted: protein: recombinant; tags: N-terminal GST; dsDNA, one strand shown. An outline of the steps: as §1

Test [12] addresses T7, ETV3L (Homo sapiens, UniProt Q6ZN32 1-361).
T7 sequence: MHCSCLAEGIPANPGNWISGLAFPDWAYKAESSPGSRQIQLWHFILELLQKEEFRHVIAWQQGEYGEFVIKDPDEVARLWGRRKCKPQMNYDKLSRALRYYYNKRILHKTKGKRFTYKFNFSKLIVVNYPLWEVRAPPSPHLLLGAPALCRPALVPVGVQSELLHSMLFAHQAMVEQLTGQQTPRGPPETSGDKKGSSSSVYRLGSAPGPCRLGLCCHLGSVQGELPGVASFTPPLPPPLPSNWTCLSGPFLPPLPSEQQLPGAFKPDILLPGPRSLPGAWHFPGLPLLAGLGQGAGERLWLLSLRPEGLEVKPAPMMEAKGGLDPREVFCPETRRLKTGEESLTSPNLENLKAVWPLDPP
To be noted: protein: recombinant; tags: N-terminal GST; dsDNA, one strand shown. An outline of the steps: as §1

Test [13] addresses T8, ETS2 (Homo sapiens, UniProt P15036 1-469).
T8 sequence: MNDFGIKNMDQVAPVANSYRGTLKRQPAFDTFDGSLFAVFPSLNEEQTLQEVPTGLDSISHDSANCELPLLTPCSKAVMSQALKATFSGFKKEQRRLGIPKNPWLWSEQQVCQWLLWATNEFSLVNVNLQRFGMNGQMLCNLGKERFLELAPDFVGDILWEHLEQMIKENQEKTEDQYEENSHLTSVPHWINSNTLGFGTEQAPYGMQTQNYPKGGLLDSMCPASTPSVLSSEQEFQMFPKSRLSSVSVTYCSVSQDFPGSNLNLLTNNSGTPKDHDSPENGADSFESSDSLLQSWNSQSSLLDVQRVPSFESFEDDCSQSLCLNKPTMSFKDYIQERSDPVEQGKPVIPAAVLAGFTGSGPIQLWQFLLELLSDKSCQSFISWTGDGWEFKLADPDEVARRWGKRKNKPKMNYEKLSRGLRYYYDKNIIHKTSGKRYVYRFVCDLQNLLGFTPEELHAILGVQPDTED
As to conditions: protein: recombinant; tags: N-terminal GST; dsDNA, one strand shown. An outline of the steps: as §1

Test [14] concerns the target T9, SPDEF (Homo sapiens, UniProt O95238 1-335).
T9 sequence: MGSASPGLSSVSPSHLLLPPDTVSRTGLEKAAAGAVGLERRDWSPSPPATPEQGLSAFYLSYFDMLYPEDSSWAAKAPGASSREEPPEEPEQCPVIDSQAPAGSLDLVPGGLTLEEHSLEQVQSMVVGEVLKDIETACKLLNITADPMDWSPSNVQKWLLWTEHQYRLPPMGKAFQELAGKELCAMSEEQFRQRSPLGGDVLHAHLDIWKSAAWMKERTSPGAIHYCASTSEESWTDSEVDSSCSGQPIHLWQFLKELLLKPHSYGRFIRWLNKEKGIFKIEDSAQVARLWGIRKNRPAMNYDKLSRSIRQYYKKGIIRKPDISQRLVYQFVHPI
To be noted: protein: recombinant; tags: N-terminal GST; dsDNA, one strand shown. An outline of the steps: as §1

Test [15] addresses T10, ETV7 (Homo sapiens, UniProt Q9Y603 1-341).
T10 sequence: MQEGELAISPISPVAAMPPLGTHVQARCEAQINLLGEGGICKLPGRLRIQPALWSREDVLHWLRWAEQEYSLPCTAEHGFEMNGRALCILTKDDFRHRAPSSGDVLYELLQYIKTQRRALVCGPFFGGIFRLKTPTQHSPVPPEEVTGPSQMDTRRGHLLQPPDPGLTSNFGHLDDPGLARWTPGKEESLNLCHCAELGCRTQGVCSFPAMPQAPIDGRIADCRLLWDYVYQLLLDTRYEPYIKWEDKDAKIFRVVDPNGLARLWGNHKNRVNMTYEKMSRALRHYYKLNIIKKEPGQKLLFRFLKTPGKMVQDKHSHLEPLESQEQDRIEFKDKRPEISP
To be noted: protein: recombinant; tags: N-terminal GST; dsDNA, one strand shown. An outline of the steps: as §1

The target of test [16] is T11, ELF5 (Homo sapiens, UniProt Q9UKW6-2 1-255).
T11 sequence: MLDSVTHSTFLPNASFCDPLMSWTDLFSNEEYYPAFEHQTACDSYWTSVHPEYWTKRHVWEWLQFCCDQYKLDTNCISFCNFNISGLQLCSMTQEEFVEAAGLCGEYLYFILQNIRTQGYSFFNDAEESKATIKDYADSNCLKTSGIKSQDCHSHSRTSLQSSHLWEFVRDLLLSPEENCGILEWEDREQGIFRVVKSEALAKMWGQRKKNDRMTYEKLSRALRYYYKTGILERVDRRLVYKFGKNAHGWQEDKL
To be noted: protein: recombinant; tags: N-terminal GST; dsDNA, one strand shown. An outline of the steps: as §1

The target of test [17] is T12, ETV3 (Homo sapiens, UniProt P41162-2 1-143).
T12 sequence: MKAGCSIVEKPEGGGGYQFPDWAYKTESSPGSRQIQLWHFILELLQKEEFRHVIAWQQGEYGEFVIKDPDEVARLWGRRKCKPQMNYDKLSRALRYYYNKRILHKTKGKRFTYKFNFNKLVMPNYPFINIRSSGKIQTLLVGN
As to conditions: protein: recombinant; tags: N-terminal GST; dsDNA, one strand shown. An outline of the steps: as §1

The target in test [18] is ETV6 (Homo sapiens, UniProt P41212 1-452). As to conditions: protein: recombinant; tags: N-terminal GST; dsDNA, one strand shown. An outline of the steps:
as §1

Chain of ELF4 (Q99607 whole entry): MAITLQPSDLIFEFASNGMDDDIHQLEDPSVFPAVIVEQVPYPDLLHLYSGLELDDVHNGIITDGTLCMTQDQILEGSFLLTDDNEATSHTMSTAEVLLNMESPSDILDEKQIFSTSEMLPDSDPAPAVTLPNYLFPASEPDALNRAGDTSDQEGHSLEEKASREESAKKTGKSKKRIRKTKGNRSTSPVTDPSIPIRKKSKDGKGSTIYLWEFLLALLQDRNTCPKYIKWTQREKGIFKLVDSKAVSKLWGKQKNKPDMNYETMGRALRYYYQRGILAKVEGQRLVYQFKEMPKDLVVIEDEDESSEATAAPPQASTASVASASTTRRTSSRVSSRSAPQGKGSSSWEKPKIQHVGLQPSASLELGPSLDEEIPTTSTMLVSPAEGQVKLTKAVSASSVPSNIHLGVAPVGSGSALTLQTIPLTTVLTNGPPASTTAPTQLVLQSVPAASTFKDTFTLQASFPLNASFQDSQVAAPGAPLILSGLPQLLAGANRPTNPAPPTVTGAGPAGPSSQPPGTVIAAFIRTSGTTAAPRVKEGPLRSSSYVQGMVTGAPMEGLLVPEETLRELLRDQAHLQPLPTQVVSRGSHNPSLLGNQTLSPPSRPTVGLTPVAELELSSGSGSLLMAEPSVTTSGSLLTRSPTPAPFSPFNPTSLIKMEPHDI
Chain of HSF1 (Q00613 whole entry): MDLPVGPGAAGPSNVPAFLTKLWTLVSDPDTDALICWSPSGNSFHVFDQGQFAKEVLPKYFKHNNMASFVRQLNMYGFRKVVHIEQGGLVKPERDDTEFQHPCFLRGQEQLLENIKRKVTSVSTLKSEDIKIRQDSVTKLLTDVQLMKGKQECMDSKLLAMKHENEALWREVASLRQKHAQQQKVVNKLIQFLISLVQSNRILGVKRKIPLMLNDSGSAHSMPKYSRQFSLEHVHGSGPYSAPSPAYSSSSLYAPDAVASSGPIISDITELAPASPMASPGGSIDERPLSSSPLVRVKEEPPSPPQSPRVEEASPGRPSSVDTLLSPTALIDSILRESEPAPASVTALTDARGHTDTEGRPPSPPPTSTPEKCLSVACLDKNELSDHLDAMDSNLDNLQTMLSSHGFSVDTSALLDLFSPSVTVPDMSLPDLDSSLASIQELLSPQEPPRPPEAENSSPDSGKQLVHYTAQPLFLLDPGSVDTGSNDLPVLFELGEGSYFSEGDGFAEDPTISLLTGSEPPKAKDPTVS
Chain of ETV6 (P41212 whole entry): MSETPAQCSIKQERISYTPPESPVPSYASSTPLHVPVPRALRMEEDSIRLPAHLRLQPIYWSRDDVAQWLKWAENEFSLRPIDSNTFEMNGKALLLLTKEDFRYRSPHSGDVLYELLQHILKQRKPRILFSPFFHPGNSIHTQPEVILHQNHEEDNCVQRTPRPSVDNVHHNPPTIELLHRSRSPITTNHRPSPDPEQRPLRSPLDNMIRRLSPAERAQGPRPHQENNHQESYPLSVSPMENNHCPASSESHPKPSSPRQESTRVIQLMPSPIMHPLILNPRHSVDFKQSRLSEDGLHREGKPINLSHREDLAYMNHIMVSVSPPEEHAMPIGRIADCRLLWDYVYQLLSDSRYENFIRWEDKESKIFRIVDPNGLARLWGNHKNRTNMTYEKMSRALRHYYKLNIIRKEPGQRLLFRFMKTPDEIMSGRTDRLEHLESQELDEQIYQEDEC
Chain of CRX (O43186 whole entry): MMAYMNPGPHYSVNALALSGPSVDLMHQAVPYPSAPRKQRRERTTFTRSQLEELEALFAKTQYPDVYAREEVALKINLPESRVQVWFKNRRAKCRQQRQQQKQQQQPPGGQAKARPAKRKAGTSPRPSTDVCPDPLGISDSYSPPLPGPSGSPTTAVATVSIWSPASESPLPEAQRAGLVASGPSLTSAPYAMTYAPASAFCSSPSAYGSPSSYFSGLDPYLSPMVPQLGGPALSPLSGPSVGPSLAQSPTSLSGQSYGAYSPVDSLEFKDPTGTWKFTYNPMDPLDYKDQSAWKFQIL
Chain of ETV1 (P50549 whole entry): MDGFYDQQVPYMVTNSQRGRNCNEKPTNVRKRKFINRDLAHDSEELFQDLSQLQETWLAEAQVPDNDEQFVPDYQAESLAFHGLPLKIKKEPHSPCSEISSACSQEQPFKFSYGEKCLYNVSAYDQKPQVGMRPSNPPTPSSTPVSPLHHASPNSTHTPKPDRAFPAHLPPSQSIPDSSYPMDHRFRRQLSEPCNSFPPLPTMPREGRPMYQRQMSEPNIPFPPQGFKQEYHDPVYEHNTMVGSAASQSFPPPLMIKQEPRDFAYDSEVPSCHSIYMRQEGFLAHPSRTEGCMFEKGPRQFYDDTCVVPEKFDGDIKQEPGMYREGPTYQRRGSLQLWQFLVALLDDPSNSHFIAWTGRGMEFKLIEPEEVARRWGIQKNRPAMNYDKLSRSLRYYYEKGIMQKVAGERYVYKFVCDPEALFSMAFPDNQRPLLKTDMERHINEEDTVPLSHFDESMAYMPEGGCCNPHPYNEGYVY
Chain of ETV5 (P41161 whole entry): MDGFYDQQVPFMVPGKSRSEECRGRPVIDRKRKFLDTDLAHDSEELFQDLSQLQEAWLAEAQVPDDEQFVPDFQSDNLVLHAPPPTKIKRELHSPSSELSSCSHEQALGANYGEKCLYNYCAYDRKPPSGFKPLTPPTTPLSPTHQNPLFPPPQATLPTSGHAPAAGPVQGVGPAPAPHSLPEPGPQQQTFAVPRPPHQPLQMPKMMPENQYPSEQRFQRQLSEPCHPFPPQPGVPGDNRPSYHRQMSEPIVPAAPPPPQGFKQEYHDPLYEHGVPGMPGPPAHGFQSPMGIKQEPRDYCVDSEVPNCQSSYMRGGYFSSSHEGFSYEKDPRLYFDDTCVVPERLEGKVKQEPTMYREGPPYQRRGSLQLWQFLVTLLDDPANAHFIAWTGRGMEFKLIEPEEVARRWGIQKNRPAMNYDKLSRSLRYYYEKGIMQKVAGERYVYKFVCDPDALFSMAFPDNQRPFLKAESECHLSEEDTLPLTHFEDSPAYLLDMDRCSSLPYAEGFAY

CTAGGT: the binding signal in test [1] is 1.07 fold enrichment (6-mer frequency, TF over GST control); in test [2], 1.18 fold enrichment (6-mer frequency, TF over GST control); in [3], 1.19 fold enrichment (6-mer frequency, TF over GST control); in test [4] it was 1.26 fold enrichment (6-mer frequency, TF over GST control); in [5], 1.12 fold enrichment (6-mer frequency, TF over GST control); in [6], 1.18 fold enrichment (6-mer frequency, TF over GST control). Moreover, the binding signal in test [7] is 1.07 fold enrichment (6-mer frequency, TF over GST control); in [8], 1.18 fold enrichment (6-mer frequency, TF over GST control); in [9] it was 1.05 fold enrichment (6-mer frequency, TF over GST control); in test [10], 1.1 fold enrichment (6-mer frequency, TF over GST control); in test [11], 1.03 fold enrichment (6-mer frequency, TF over GST control); in test [12] it was 1.16 fold enrichment (6-mer frequency, TF over GST control). For the same sequence, the binding signal in test [13] is 1.11 fold enrichment (6-mer frequency, TF over GST control); in test [14], 1.17 fold enrichment (6-mer frequency, TF over GST control); in test [15], 1.1 fold enrichment (6-mer frequency, TF over GST control); in test [16], 1.01 fold enrichment (6-mer frequency, TF over GST control); in test [17] it was 1.14 fold enrichment (6-mer frequency, TF over GST control); in test [18], 1.11 fold enrichment (6-mer frequency, TF over GST control).
